# Assay outcomes: PubChem BioAssay, several laboratories
# Hits are enriched below; roughly 2% of the tested compounds scored in any of these assays.
# NOD2 RIPK2 PPI – NOD2-RIPK2 protein interaction inhibition. CHO BLA complementation NOD2-RIPK2, CCF4 ratio. inhibition, % at 4.98 µM. 360,000 compounds, 0.38% hits; in the data active means inhibition above about 21%;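 further: 0% = vehicle only and 100% = reference blocker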
# TLR4 MyD88 comp – blocks binding of human TLR4 to MyD88. O00206+Q99836. HeLa CL3-4 TLR4/MyD88 BLA complementation, FRET ratio. inhibition, % at 8.4 µM. 200,000 compounds, 0.18% hits; in the data active means inhibition above about 25%;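 further: 0% = vehicle and 100% = reference inhibitor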
# Exocytosis inh – blocks lytic granule exocytosis; TALL-104 LAMP-1 surface exposure, flow cytometry; cells stimulated with thapsigargin and PMA; inhibition, % at 10 µM; 360,000 compounds, 0.66% hits; AID 651702;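 active means inhibition above about 55%, limit read from the data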
# Beta2AR agonist – activates human beta-2 adrenergic receptor causing internalization. P07550. Am2.2-beta2AR cells, FAP receptor internalization, flow cytometry. response, % (no concentration beside the values). 340,000 compounds, 0.43% hits;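 active means response above a set limit, near 3 SD of response in nonfluorescent compounds, cut at about 42% in these data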
# TLR9-MyD88 block – TLR9-MyD88 interaction inhibition | Q9NR96+Q99836 | CHO BLA complementation TLR9-MyD88, CCF4 FRET ratio | inhibition, % at 4.98 µM | 340,000 compounds, 0.21% hits;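 active means inhibition above the mean over all tested compounds plus 3 SD, cut at about 21% in these data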;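 further: 0% = DMSO only wells and 100% = clavulanate BLA inhibitor control wells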
# Target sequence (Q99836 whole entry, looked up): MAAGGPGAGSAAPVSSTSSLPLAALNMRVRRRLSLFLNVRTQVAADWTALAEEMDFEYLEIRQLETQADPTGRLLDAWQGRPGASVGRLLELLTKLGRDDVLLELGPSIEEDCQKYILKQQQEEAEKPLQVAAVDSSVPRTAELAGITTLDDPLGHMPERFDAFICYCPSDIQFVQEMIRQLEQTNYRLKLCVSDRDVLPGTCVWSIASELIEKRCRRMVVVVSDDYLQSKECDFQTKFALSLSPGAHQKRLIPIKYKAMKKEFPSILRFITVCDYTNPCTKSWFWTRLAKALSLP
# Target sequence (Q9NR96 whole entry, looked up): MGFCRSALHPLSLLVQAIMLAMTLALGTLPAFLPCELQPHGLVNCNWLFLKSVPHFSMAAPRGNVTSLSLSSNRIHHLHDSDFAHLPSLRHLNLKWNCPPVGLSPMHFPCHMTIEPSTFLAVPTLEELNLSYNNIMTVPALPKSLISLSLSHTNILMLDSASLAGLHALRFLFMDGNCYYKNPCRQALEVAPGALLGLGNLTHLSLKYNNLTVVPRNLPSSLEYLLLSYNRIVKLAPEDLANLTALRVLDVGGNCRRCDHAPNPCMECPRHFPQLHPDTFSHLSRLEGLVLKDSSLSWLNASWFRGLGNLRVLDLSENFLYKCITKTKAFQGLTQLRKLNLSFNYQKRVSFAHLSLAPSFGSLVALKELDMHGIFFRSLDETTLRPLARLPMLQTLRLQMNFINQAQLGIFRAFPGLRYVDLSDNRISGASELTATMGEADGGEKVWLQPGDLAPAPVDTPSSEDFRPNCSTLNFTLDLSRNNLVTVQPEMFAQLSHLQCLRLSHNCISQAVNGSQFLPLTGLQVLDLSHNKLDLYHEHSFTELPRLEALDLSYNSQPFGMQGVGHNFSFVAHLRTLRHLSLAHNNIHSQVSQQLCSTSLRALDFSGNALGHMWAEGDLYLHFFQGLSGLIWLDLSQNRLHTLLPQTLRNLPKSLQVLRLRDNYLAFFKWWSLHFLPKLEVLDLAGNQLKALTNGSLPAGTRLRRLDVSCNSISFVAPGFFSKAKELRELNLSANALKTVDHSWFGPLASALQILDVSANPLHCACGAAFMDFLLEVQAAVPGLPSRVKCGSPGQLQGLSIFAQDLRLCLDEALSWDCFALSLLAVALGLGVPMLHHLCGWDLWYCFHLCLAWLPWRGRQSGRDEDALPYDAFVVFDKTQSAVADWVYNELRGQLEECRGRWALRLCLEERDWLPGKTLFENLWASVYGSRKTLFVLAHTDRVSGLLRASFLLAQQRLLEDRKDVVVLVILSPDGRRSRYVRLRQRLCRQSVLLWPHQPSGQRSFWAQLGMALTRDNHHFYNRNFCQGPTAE
# ABHD5-PLIN5 inh – blocks binding of human ABHD5 to perilipin-5; inhibition, % at 4 µM; Q00G26+Q8WTS1; AID 602281; 360,000 compounds, 0.78% hits; Split G. princeps luciferase complementation, luminescence, 4 h;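 active means inhibition above the mean inhibition across every tested compound plus 3 SD, cut at about 22% in these data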;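 further: 0% = DMSO only wells and the 100% control is not disclosed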
# * = called active by the depositor; i = inactive; ? = inconclusive; . = not tested or not shown.
SMILES,NOD2 RIPK2 PPI,TLR4 MyD88 comp,Exocytosis inh,Beta2AR agonist,TLR9-MyD88 block,ABHD5-PLIN5 inh
CCCn1c(=N)n(CC(O)COc2ccc(C)cc2)c2ccccc21 (configuration not stated),-2,.,26,10,-5,-5
O=C(Nc1ccc(OC(F)F)cc1)c1ncc(Cl)c(Cl)c1Cl,-5,-4,1,0,-1,0
CC(C)CN1C(=O)C(=O)N(CC(=O)NCCCc2ccccc2)C1=O,-13,.,-9,.,3,6
Cc1nn(C(=O)c2cccnc2)c(C)c1Sc1ccc(Br)cc1,5,16,59*,3,0,-12
O=C1C2C3C=CC(O3)C2C(=O)N1CC(O)c1ccccc1 (configuration not stated),-7,-4,63*,6,-8,6
C#CCOCCOCCOCCNc1nc(N2CCN(C(=O)CCCCCCCCCCNC(=O)Cn3cc(CCCCCN)nn3)CC2)nc(N2CCN(C(=O)CCCCCCCCCCNC(=O)[C@@H](CCSC)n3cc(CCO)nn3)CC2)n1,13,.,65*,75*,12,57*
Cc1[nH]nc2c1C(c1ccc(-c3ccccc3C#N)o1)C(C#N)=C(N)O2 (configuration not stated),6,14,2,11,-2,-2
CCCCc1c(-c2cccc(F)c2)ncn1CCc1ccccc1OC,-11,.,35,.,.,-4
CCN1CCN(c2ncnc3scc(-c4ccc(C)c(C)c4)c23)CC1,-7,.,82*,8,-3,-1
O=C(N/N=C/c1c[nH]c2ccccc12)c1sc2ccccc2c1Cl,2,4,2,-7,7,3
C#CCOCCOCCOCCNc1nc(N2CCN(C(=O)CCCCCCCCCCNC(=O)Cn3cc(CCCCCN)nn3)CC2)nc(N2CCN(C(=O)CCCCCCCCCCNC(=O)Cn3cc(CCCCCN)nn3)CC2)n1,6,.,-1,45*,-3,21
Nc1ccc(S(=O)(=O)c2cc(O)c3ccccc3c2O)cc1,0,.,88*,3,-5,-6
COC(=O)c1ccc(/C=C2\SC(=S)N(CCCC(=O)NCCCN3CCOCC3)C2=O)cc1,0,.,78*,3,-5,-7
O=[N+]([O-])c1cccnc1S(=O)(=O)c1ccccc1,18,.,?,1,0,22*
O=C(Nc1ccccc1)c1cc(C2CCCCN2S(=O)(=O)Cc2cccc(C(F)(F)F)c2)on1 (configuration not stated),8,.,-5,.,.,-1
C[C@@H]1COc2cc(N3CCC[C@@H]3CO)ccc2S(=O)(=O)N1,-14,.,-5,.,.,7
CCN(CC)c1ccc2c(C)c(Cl)c(=O)oc2c1,15,16,9,11,8,-3
CCc1cccc(C)c1NC(=O)C1CC(=O)N(C2CCCC2)C1 (configuration not stated),2,.,0,4,-5,7
COc1ccc(OCCOC(=O)CCS(=O)(=O)c2ccc(C)cc2)cc1,0,.,1,-1,3,1
Cc1ccc(C(O)c2ncc(-c3ccc(F)cc3)[nH]2)cc1F (configuration not stated),-3,.,12,.,.,0
Cc1c(C(=O)Nc2ccccc2N2CCN(C)CC2)oc2ccc(F)cc12,6,.,4,10,12,22*
CCCC(=O)N1CCC1(C)C(=O)NS(=O)(=O)c1cccs1 (configuration not stated),0,.,-1,.,.,5
O=C(C1CCCCC1)N1C[C@@H](O)[C@H](n2cc(-c3ccc(F)cc3)nn2)C[C@@H]1c1ccc(Cl)cc1,-2,.,5,.,-3,-20
CCN1/C(=C\c2ccc3cc(C)ccc3[n+]2CC)Sc2cc(C)c(C)cc21,0,12,73*,i,-2,4
CC(C)c1ccc(N(C(=O)c2snc(C(N)=O)c2N)C(C(=O)NCC2CCCO2)c2ccc(N(C)C)cc2)cc1 (configuration not stated),-10,.,54,-2,-4,-4
SMILES,NOD2 RIPK2 PPI,TLR4 MyD88 comp,Exocytosis inh,Beta2AR agonist,TLR9-MyD88 block,ABHD5-PLIN5 inh
CCOc1ccc(N=C2NC(=O)/C(=C/C(=O)OC)S2)cc1,-8,-3,-2,14,3,23*
Cn1c(/C=C/c2ccc(Cl)cc2)c([N+](=O)[O-])c(=O)n(C)c1=O,-3,.,0,4,-8,22*
CC(C)(C)C(=O)/C=c1\s/c(=C\c2ccc(-c3ccc([N+](=O)[O-])cc3)o2)c(=O)n1CC(=O)NC(N)=O,-3,13,58*,.,5,1
COc1ccc(-n2c(-c3cc(-c4ccccc4)sc3N)n[nH]c2=S)cc1,2,.,91*,13,4,-6
Cc1ccc(-c2nc3sc(C(N)=O)c(N)c3c3c2CCCC3)cc1,1,9,48,9,-2,-6
O=C(NCCO)c1ccc(-c2ccc3nncn3c2)cc1,-14,.,-2,.,.,6
O=C1C(CO)C(CO)C(CO)C1CO (configuration not stated),-6,.,69*,1,6,1
COc1ccc2c(n1)Sc1nc3ccccc3nc1N2,21,.,62*,-137,11,-4
COc1ccc(N2C[C@H](CSC)[C@@H](CC(=O)Nc3ccccc3)C2=O)cc1,-1,.,-3,.,0,1
Clc1cc(Br)ccc1OCCCNCc1ccccc1,0,0,1,10,-6,22*
COc1ccccc1[C@H]1C(c2cccc(Cl)c2)=NN(c2ccccc2)[C@@H]1CO,37*,.,6,8,1,-11
Cc1ccc2c(c1)C(=O)C(=O)N2Cc1ccc(F)cc1,15,.,-4,15,0,16
O=c1oc2ccccc2c(N2CCCC2)c1CN1CCCC1,3,-2,1,-10,-2,4
CCN1C(=O)[C@@H]2[C@@H]3CN(S(=O)(=O)c4ccc(C)cc4)[C@@H](c4ccccc4F)[C@@H]3C(=O)C[C@@H]2C1=O,-7,.,-1,.,.,-2
COc1ccc(Nc2c3c(nc4ccc(C)cc24)CCC3)cc1,9,.,41,7,-5,3
Cc1ccc(NC(=O)CC2SC3=NCCN3C2=O)cc1 (configuration not stated),15,-7,2,-3,6,23*
Cc1onc(-c2ccccc2)c1C(=O)N1CCC(C)(C(=O)O)C1 (configuration not stated),7,.,-8,.,.,2
CN(C)c1ccc(C=C2SC(=S)N(Cc3ccco3)C2=O)cc1,17,.,105*,.,7,9
CCc1nc2sc(C#N)c(N)c2c2c1CCCC2,-12,0,2,17,-8,-9
O=C1c2cccc3c(N4CCCCC4)ccc(c23)C(=O)N1c1ccc(Cl)cn1,.,28*,.,.,.,.
O=C(NC(=S)Nc1cccc(O)c1)C1CCCCC1,-13,.,62*,-6,-10,-8
CCC(C)(C)n1nnnc1CN(Cc1ccco1)Cc1cc2cc3c(cc2[nH]c1=O)OCO3,18,-2,2,0,11,23*
